D3 ag = qHTS of D3 Dopamine Receptor Agonist: qHTS; D(3) dopamine receptor (Homo sapiens), P35462; D3R DiscoveRx beta-arrestin cells, luminescence, 90 min; max activation, %; 410,000 compounds, 0.58% hits; in the data active = max activation above about 30%; note: 0% is about no effect
Target sequence (P35462 whole entry, looked up): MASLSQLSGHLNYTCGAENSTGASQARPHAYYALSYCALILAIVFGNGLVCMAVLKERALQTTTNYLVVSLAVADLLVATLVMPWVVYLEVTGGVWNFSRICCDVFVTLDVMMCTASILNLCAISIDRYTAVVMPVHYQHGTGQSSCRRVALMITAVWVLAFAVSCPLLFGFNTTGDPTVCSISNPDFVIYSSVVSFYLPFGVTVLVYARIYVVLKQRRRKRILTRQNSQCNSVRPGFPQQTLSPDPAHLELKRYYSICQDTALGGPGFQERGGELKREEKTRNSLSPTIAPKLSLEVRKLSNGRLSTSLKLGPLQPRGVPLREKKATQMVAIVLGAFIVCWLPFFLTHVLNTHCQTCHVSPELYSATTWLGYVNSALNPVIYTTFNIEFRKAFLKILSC
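Agonist-mode cell screen: cells plated at 1500/well and incubated overnight at 37 °C, then exposed to library compounds for 90 min at 37 °C. Detection reagent was added for 30–60 min at room temperature, and luminescence was read.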
DRD3 antagonist = qHTS of D3 Dopamine Receptor Antagonist: qHTS. D3R cells, DiscoveRx beta-arrestin luminescence, antagonist mode; active compounds read low. max response, negative = inhibition, %. 360,000 compounds, 2.5% hits; in the data active = max response below about -50%; inconclusive = no clear call, values can overlap the other calls; note: % is set by controls: 0 for no effect and ±100 for the full control effect
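Cells plated overnight at 1500 cells/well, then exposed to library compounds with dopamine controls for 90 minutes at 37 degrees C. DiscoveRx reagent added for 30–60 minutes at room temperature; luminescence read, quantitative HTS format.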
a7 integrin act = qHTS for Activators of Integrin-Mediated Alleviation for Muscular Dystrophy; alpha7betagal myoblasts, beta-gal FDG fluorescence, 48 h; Potency, µM (series often up to 38.3 µM), inactives show at the top dose activation, usual class: activators; 350,000 compounds, 0.064% hits; active = well fitted activation curve with a large enough effect; inconclusive = small, poorly fitted or top-dose-only effect; inactive = no such curve, though single readings can be large or run the other way;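 note: potency is the fitted concentration of half-maximal effect; 100% = response of the positive control SU9516; nearly all actives have a fitted effect of over 60% in size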
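Alpha7betagal+/- myoblasts (passage 13) were plated 16-24 hr, then exposed to compounds (1:260 dilution of DMSO stock) for 48 hours at 37C. After MPER lysis, β-galactosidase reporter activity was read as FDG fluorescence (ex 480/em 540) after 30 minutes.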
* = called active by the depositor; ? = inconclusive; / = no result shown. The list is not random: actives were taken first. Their share in the collection is about 2.9%.

SMILES | D3 ag | DRD3 antagonist | a7 integrin act
CCc1nn(-c2ccccc2)c2nc(-c3ccccc3OC)c3cc(OC)c(OC)cc3c12 | 11 | / | /
CCOC(=O)c1c(C)noc1-c1ccc(Br)o1 | 16 | 4 | 4%
Cc1cccc(-n2c(-c3ccccc3)c[nH]c2=S)c1C | 1 | -1 | -29%
COc1cc(F)ccc1-c1cc(C(=O)NCc2cccc(Cl)c2)[nH]n1 | -10 | ? | /
CCS(=O)(=O)N1CCN(c2ccccc2F)CC1 | 0 | 9 | -3%
COc1ccc(C(O)c2nc(-c3ccccc3OC)cs2)cc1 (centres undefined) | 6 | 10 | /
CCCCNC(=O)c1sc(=S)n2c1[nH]c(=O)c1ccccc12 | 0 | -50* | 1%
CN(C(=O)COn1nnc2ccc(S(=O)(=O)N3CCOCC3)cc21)c1ccccc1 | 6 | 22 | -37%
CCN(CC)CCC#CC(O)(c1ccccc1)C1CCCCC1 (centres undefined) | -25 | ? | -25%
COc1cc(C2c3cc4c(cc3OC(Nc3ccc(C(=O)O)cc3)C2C)OCO4)cc(OC)c1OC (centres undefined) | 33* | 112 | -5%
CNS(=O)(=O)c1cn(CC(=O)N2CCN(c3cccc(Cl)c3)CC2)cc1S(=O)(=O)NC | -3 | / | /
CC(C)C[C@H](NC(=O)N1CCn2c1nc1ccccc12)C(=O)NCc1ccco1 | -6 | -13 | -3%
CC(=O)/C(N=Nc1cc2c(c([N+](=O)[O-])c1C)C(C)(C)CC2(C)C)=C(\C)O | 34* | 21 | 29%
CC(NC(=O)c1ccccc1)C(=O)OCC(=O)c1ccc(Br)cc1 (centres undefined) | 3 | 6 | -4%
CCOC(=O)C1=CN(Cc2cccc(I)c2)S(=O)(=O)N(C)C1C (centres undefined) | -49 | -67* | -1%
CCNC(=S)NS(=O)(=O)c1ccc(Cl)cc1 | 7 | -2 | -7%
CC(=O)Nc1cc(-c2cccc(C(=O)NCCN(C)C)c2)cn2c(-c3ccccc3)cnc12 | -24 | -52* | /
O=C(CSc1nnc(NC(=O)C2CCC2)s1)Nc1ccc(N2CCOCC2)cc1 | -11 | -73* | -5%
O=C(c1cc2sccc2n1Cc1ccccc1)N1CCN(c2nc3ccccc3s2)CC1 | 1 | 10 | 0%
Cc1cc2nc(C3CCN(CC4COc5ccccc5O4)CC3)[nH]c2cc1C (centres undefined) | -1 | -50* | 25%
CC1=C(C(=O)OCC2CCCCC2)C(c2ccccc2F)CC(=O)N1 (centres undefined) | 1 | / | /
O=C(NC1CC1)c1cccc2c1C(=O)c1ccc(N3CCC(Cc4ccccc4)CC3)cc1S2(=O)=O | 27 | 78 | 4%
O=C(Nc1nc(N2C(=O)c3ccccc3C2=O)n(-c2ccccc2)n1)c1ccccc1 | 2 | 42 | 0%
COc1cccc(C(=O)Oc2c(CN3CCOCC3)cc(Cl)c3cccnc23)c1 | -23 | -8 | -67%
CCC1C(c2ccccc2)N(C)C(c2ccccc2)CC1(O)c1ccccc1 (centres undefined) | -12 | 3 | 0%
SMILES | D3 ag | DRD3 antagonist | a7 integrin act
CC(C)OC(=O)Nc1ccc2nc(-c3cscn3)[nH]c2c1 | 3 | / | /
CC1SCCN1S(=O)(=O)c1ccc2ccccc2c1 (centres undefined) | 0 | -59* | 13%
N#C/C(=C\c1ccc(-c2ccccc2)o1)C(=O)Nn1cnnc1 | 0 | -69* | ?
Cc1ccc(N=C2C(=O)Nc3c(C)cccc32)cc1 | -12 | 20 | -42%
c1ccc(-c2nc(-c3ccncc3)no2)cc1 | 2 | -9 | 30%
Cc1ccc2c(c1)nnn2C1CCN(CC(=O)NCCc2ccccc2)CC1 | -19 | -30 | -4%
CCOC(=O)C1(Cc2ccccc2C(F)(F)F)CCN(C2CCCC2)CC1 | -27 | -19 | -13%
O=[N+]([O-])c1cccc(CN2CCC(Cc3ccccc3)CC2)c1 | -14 | -29 | 32%
Cc1nn(C(C)C(=O)c2cccc(Cl)c2)c(C)c1[N+](=O)[O-] (centres undefined) | 1 | 11 | 15%
Cc1ccc(OCCOCCNC(C)(C)C)c([N+](=O)[O-])c1 | -16 | ? | 6%
Cc1ccccc1C(=O)NC(=S)Nc1ccccc1N1CCCC1 | -5 | -14 | 21%
Cc1ccc2nc(CSc3nnc(NC(=O)COc4ccccc4F)s3)cc(=O)n2c1 | 58* | / | /
Cc1cc(CSc2nc(C)cc(=O)[nH]2)c2ncccc2c1 | 31* | 13 | -4%
CC(C)n1c(NCCO)nc2ccccc21 | 3 | 11 | -16%
Cc1ccc(C)c(OCCCCN2CCCCC2)c1 | -17 | -67* | -3%
CCN(CCCNC(=O)CCc1nc(-c2ccc(OC)cc2)no1)c1cccc(C)c1 | 6 | 0 | -44%
COc1ccc(OC)c(NC(=O)C2(C)CCN2Cc2cccc(OC)c2OC)c1 (centres undefined) | 7 | 0 | /
O=C(N/N=C/c1ccc[nH]1)c1sc2ccccc2c1Cl | -30 | -65* | -26%
CC(CCN1CCC(CN2C(=S)NCC2Cc2ccccc2)CC1)c1ccccc1 (centres undefined) | -41 | -63* | -9%
COc1ccccc1CNS(=O)(=O)c1ccc(Cl)s1 | -9 | -20 | 6.3µM*
COC(=O)COc1ccc2occ(C(C)=O)c2c1 | -8 | -105* | -30%
CC1(C)[C@@H](O)CC[C@]2(C)[C@H]3C(=O)C=C4[C@@H]5C[C@@](C)(C(=O)O)CC[C@]5(C)CC[C@@]4(C)[C@]3(C)CC[C@@H]12 | 18 | 0 | /
CN1CCC(=C2c3ccccc3C=Cc3ccccc32)CC1 | / | -115* | /
CO[C@H]1C=CO[C@@]2(C)Oc3c(C)c(O)c4c(O)c(c(C=NN5CCN(C)CC5)c(O)c4c3C2=O)NC(=O)C(C)=CC=C[C@H](C)[C@H](O)[C@@H](C)[C@@H](O)[C@@H](C)[C@H](OC(C)=O)[C@@H]1C | -39 | -76* | /
COc1ccc(-c2nnc(-c3ccccc3)o2)cc1OC | -1 | -8 | 12%
SMILES | D3 ag | DRD3 antagonist | a7 integrin act
COc1ccccc1CCNC(C)CCc1ccc(O)cc1 (centres undefined) | 17 | -7 | -21%
Cc1ccc(C(=O)NC(=S)Nc2ccccc2C(F)(F)F)cc1C | -1 | -80* | -15%
CN(C(=O)c1cccc(NC(=O)Cc2ccc(NC(=O)C3CCN(C(=O)C4CC4)CC3)cc2)c1)C1CCCC1 | 0 | -7 | 1%
COc1ccc(/C=N/n2c(C)nc3ccccc3c2=O)cc1 | 5 | -5 | 12%
O=C(COc1ccc(Cl)cc1)Nc1cnn(Cc2c(Cl)cccc2Cl)c1 | -6 | -13 | 0%
COc1ccc(C(=O)NCc2ccccn2)cc1 | -5 | -65* | 15%
C=CCNC(=S)N/N=C/c1ccc(C(C)(C)C)cc1 | -17 | ? | -11%
Cc1ccc(S(=O)(=O)N2[C@@H](c3cccc(Cl)c3)C(C(=O)O)=CC[C@H]2c2ccc3c(c2)OCO3)cc1 | -23 | -28 | -5%
CN(Cc1ccccc1)S(=O)(=O)c1cc2c3c(c1)CCN3C(=O)CC2 | 1 | 24 | -8%
